Experimental data published in PubChem BioAssay (NCI).
This is part of a sample that, as a whole, favours compounds with a hit. Of some 79,000 tested, about 15% had one in any assay. Activity calls are given as the source filed them. Cut-off read from the data, not from the text of the source: active = growth inhibition above about 70%; inactive = the rest.

Tests used:
[1] = NCI Yeast Anticancer Drug Screen. Data for the rad52 strain (AID 147);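 note: 0% = growth of vehicle-treated control cultures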; settings: S. cerevisiae rad52 mutant growth inhibition, hits give high values
Outline: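 Compounds are applied to a genetically defined yeast strain lacking normal DNA damage repair, and inhibition of growth is expressed relative to cultures given vehicle only.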

[2] = NCI Yeast Anticancer Drug Screen. Data for the wt1 strain (AID 149);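 note: 0% = growth of vehicle-treated wt1 cultures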; settings: S. cerevisiae wt1 strain (SPY 50644) growth inhibition, hits give high values
Outline: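 Vehicle-normalised growth inhibition; strain wt1; compound exposure.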

[3] = NCI Yeast Anticancer Drug Screen. Data for the rad50EPP+ strain (AID 151);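 note: 0% = growth of vehicle-treated control cultures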; settings: S. cerevisiae rad50 mutant strain, hits give high values
Outline: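 Compounds were applied to the rad50EPP+ yeast strain, which bears a defined DNA repair alteration, and growth inhibition was determined relative to vehicle-treated cultures.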

[4] = NCI Yeast Anticancer Drug Screen. Data for the mgt1 strain (AID 153); settings: S. cerevisiae mgt1 mutant growth inhibition, hits give high values
Outline: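 Strain: mgt1 yeast, one of a set carrying defined DNA damage repair or cell cycle control alterations. Compound-treated growth compared with vehicle.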

[5] = NCI Yeast Anticancer Drug Screen. Data for the rad50 strain (AID 155);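 note: 0% = growth of vehicle-only cultures of the same strain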; settings: S. cerevisiae rad50 strain growth inhibition, hits give high values
Outline: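 A DNA repair-deficient yeast mutant serves as the test organism; compound-induced growth inhibition is calculated against vehicle-treated cells.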

[6] = NCI Yeast Anticancer Drug Screen. Data for the mec2-1 strain (AID 157); settings: S. cerevisiae mec2-1 strain, hits give high values
Outline: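 Strain: mec2-1 (DNA repair/cell cycle alteration). Compound exposure, then growth measured; inhibition expressed relative to vehicle.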

[7] = NCI Yeast Anticancer Drug Screen. Data for the rad14 strain (AID 159);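 note: 0% = growth of vehicle-treated control cultures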; settings: S. cerevisiae rad14 strain growth inhibition, hits give high values
Outline: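 Vehicle-treated cultures served as the baseline for growth inhibition of a DNA repair-mutant yeast strain exposed to each compound.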

[8] = NCI Yeast Anticancer Drug Screen. Data for the sgs1 mgt1 strain (AID 161);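 note: 0% = growth of cultures given vehicle only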; settings: S. cerevisiae sgs1 mgt1 strain, hits give high values
Outline: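 Test agents were incubated with a DNA-repair-mutant yeast strain. Growth was then read and compared against vehicle-treated controls.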

[9] = NCI Yeast Anticancer Drug Screen. Data for the CLN2oe strain (AID 163);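 note: 0% = growth of vehicle-only control cultures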; settings: S. cerevisiae CLN2oe strain, hits give high values
Outline: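 Growth of a genetically modified yeast strain is measured after compound exposure and compared with cultures given vehicle alone.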

[10] = NCI Yeast Anticancer Drug Screen. Data for the cln2 rad14 strain (AID 165);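 note: 0% = growth equal to vehicle treated cultures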; settings: S. cerevisiae cln2 rad14 strain, hits give high values
Outline: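 Compounds are applied to the cln2 rad14 yeast strain, and growth is then compared with that of vehicle-treated cultures to give inhibition.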

[11] = NCI Yeast Anticancer Drug Screen. Data for the bub3 strain (AID 167); settings: S. cerevisiae bub3 mutant strain, hits give high values
Outline: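 Inhibition values come from growth of compound-treated mutant yeast normalised to vehicle-treated controls.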

[12] = NCI Yeast Anticancer Drug Screen. Data for the wt2 strain (AID 169);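 note: 0% = growth of vehicle-treated yeast cultures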; settings: S. cerevisiae wt2 strain growth inhibition, hits give high values
Outline: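 This strain belongs to a panel of yeast strains with defined genetic alterations in DNA damage repair or cell cycle control. Compounds are applied, and growth inhibition is measured against vehicle-treated cultures.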

[13] = NCI Yeast Anticancer Drug Screen. Data for the mlh1 strain (AID 171);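 note: 0% = growth of vehicle-treated control cultures of the same strain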; settings: S. cerevisiae mlh1 strain growth inhibition, hits give high values
Outline: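 Growth of the mutant yeast strain after compound exposure, expressed as inhibition relative to vehicle-only controls.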

[14] = NCI Yeast Anticancer Drug Screen. Data for the sgs1 strain (AID 173);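 note: 0% = growth of vehicle-only control cultures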; settings: S. cerevisiae sgs1 mutant, hits give high values
Outline: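 Growth of a yeast strain bearing a defined genetic alteration is measured after compound treatment. Inhibition is expressed relative to vehicle-only controls.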

[15] = NCI Yeast Anticancer Drug Screen. Data for the rad18 strain (AID 177); settings: S. cerevisiae rad18 mutant growth inhibition, hits give high values
Outline: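 Growth of the mutant yeast strain after compound exposure, normalised to vehicle-only cultures.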

[16] = at 5.0 µM (retest, dose inferred, filed as 0.5)
[17] = at 50.0 µM (retest, dose inferred, filed as 5.0)

Measured: growth inhibition

O=[N+]([O-])c1cc(F)c(F)cc1Sc1cc(F)c(F)cc1[N+](=O)[O-]
active: [1]; at 11.0 µM 92% | [1]; at 33.0 µM 98% | [1]; at 100.0 µM 97% | [2]; at 11.0 µM 85% | [2]; at 33.0 µM 98% | [2]; at 100.0 µM 98% | [3]; at 11.0 µM 96% | [3]; at 33.0 µM 98% | [3]; at 100.0 µM 98% | [4]; at 11.0 µM 80% | [4]; at 33.0 µM 99% | [4]; at 100.0 µM 96% | [5]; at 11.0 µM 91% | [5]; at 33.0 µM 98% | [5]; [17] 98% | [5]; at 50.0 µM 98.4% | [5]; at 100.0 µM 97% | [6]; at 11.0 µM 83% | [6]; at 33.0 µM 99% | [6]; [17] 98% | [6]; at 50.0 µM 98.5% | [6]; at 100.0 µM 98% | [7]; at 11.0 µM 83% | [7]; at 33.0 µM 98% | [7]; at 100.0 µM 97% | [8]; [17] 98% | [8]; at 50.0 µM 98.3% | [9]; at 11.0 µM 75% | [9]; at 33.0 µM 99% | [9]; at 100.0 µM 95% | [10]; [17] 97% | [10]; at 50.0 µM 96.8% | [11]; at 11.0 µM 76% | [11]; at 33.0 µM 98% | [11]; [17] 97% | [11]; at 50.0 µM 98.5% | [11]; at 100.0 µM 98% | [12]; at 11.0 µM 91% | [12]; at 33.0 µM 99% | [12]; at 100.0 µM 96% | [13]; at 11.0 µM 90% | [13]; at 33.0 µM 99% | [13]; at 100.0 µM 97% | [14]; at 11.0 µM 92% | [14]; at 33.0 µM 99% | [14]; at 100.0 µM 97% | [15]; at 11.0 µM 94% | [15]; at 33.0 µM 98% | [15]; at 100.0 µM 97%
inactive: [1]; at 1.2 µM 6% | [1]; at 3.7 µM 37% | [2]; at 1.2 µM -4% | [2]; at 3.7 µM 8% | [3]; at 1.2 µM 30% | [3]; at 3.7 µM 68% | [4]; at 1.2 µM -4% | [4]; at 3.7 µM 3% | [5]; at 1.2 µM 6% | [5]; at 3.7 µM 27% | [5]; [16] 66% | [6]; at 1.2 µM -2% | [6]; at 3.7 µM 14% | [6]; [16] -2% | [7]; at 1.2 µM 1% | [7]; at 3.7 µM 17% | [8]; [16] 64% | [9]; at 1.2 µM -2% | [9]; at 3.7 µM 1% | [10]; [16] 27% | [11]; at 1.2 µM -3% | [11]; at 3.7 µM 5% | [11]; [16] 49% | [12]; at 1.2 µM 0% | [12]; at 3.7 µM 12% | [13]; at 1.2 µM 0% | [13]; at 3.7 µM 7% | [14]; at 1.2 µM 6% | [14]; at 3.7 µM 32% | [15]; at 1.2 µM 38% | [15]; at 3.7 µM 69%
